Several values for one entry are separate records, joined by “and”; a condition that tells them apart may be missing. Equal values may be shown once. Activity calls are given as the source filed them. Rule for the calls: active = hit-call score of the fitted dose curve at least 0.9, where 1 is the maximum; inactive = score below 0.9.
Experiments:
[1] = CCTE_Mundy_HCI_Cortical_Synap_Neur_Matur_NeuriteSpotCountPerNeuriteLength: CCTE's Synaptogenesis and Neurite Maturation Assay in rat cortical cells for Neurite Spot Count per Neurite Length, Mundy Lab (AID 2284210)
Description: (§1) CCTE_Mundy_HCI_Cortical_Synap&Neurite_Matur is a multiplexed, cell-based-readout assay that uses rat primary cortical cells with measurements taken at 288.33 hours after chemical dosing in a microplate: 96-well plate.CCTE_Mundy_HCI_Cortical_Synap_Neur_Matur_NeuriteSpotCountPerNeuriteLength is one of eight components of the CCTE_Mundy_HCI_Cortical_Synap&Neurite_Matur assay. It measures synaptogenesis and neurite maturation related to number of neurite-associated synapses (synaptophysin puncta) per unit length of neurite using High Content Imaging of fluorescently labelled markers.[…] Using a type of morphology reporter, loss -of-signal activity can be used to understand developmental effects.
(§2) Cells are plated onto 96 well plates and allowed 2 hr for attachment to the substrate. At days in vitro (DIV) 5, Cytosine Arabinoside (AraC) is added to arrest glial cell growth. Chemicals are dosed and a media change is performed at DIV 7 of differentiation and is continued through DIV 12 when the experiment is terminated. Cells are fixed with […] and Hoechst Dye. Cells are stained using Millipore Mouse anti-MAP2MAB3418 (1:800) and Millipore Rabbit anti-Synaptophysinsc-1750 (1:250) primary antibodies and Alexa Fluor-488 goat anti-mouse and AlexaFluor-546 goat anti-rabbit secondary antibodies to label neuronal cell nuclei, synapses and neurites. A Cellomics ArrayScan VTi HCS Reader is used for automated image acquisition and analysis of neurite outgrowth.

[2] = CCTE_Mundy_HCI_Cortical_Synap_Neur_Matur_BPCount: CCTE's Synaptogenesis and Neurite Maturation Assay in rat cortical cells for Branch Point Count, Mundy Lab (AID 2284211)
Outline: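 Rat primary cortical cultures, AraC added DIV 5; chemicals dosed DIV 7 through DIV 12. Fixed cells stained for MAP2, synaptophysin and Hoechst; neurite branch points counted by automated high-content imaging, fitted relative to DMSO.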

[3] = CCTE_Mundy_HCI_Cortical_NOG_NeuriteCount: CCTE's Neurite Outgrowth Assay in rat cortical cells for Neurite Count, Mundy Lab (AID 2284212);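 note: cells fixed about two days after chemical exposure began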
Outline: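 Neurite number per cell from high-content imaging of betaIII-tubulin immunostaining, with Hoechst nuclear counterstain.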

[4] = CCTE_Mundy_HCI_Cortical_NOG_NeuriteLength: CCTE's Neurite Outgrowth Assay in rat cortical cells for Neurite Length, Mundy Lab (AID 2284213);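 for AC50: neurites imaged about 48 to 50 h after chemical exposure began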
Outline: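 Neurite length was read by high-content imaging of βIII-tubulin-labelled neurites in rat primary cortical cultures. Activity was fitted relative to DMSO.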

[5] = CCTE_Mundy_HCI_Cortical_Synap_Neur_Matur_NeuriteLength: CCTE's Synaptogenesis and Neurite Maturation Assay in rat cortical cells for Neurite Length, Mundy Lab (AID 2284214)
Outline: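 Rat cortical neurons, AraC at DIV 5; compound + media change DIV 7, end DIV 12 (288.33 h). Fix, MAP2/synaptophysin/Hoechst immunostain, automated HCI of neurite length vs DMSO.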

[6] = CCTE_Mundy_HCI_Cortical_Synap_Neur_Matur_NeuriteSpotCountPerNeuron: CCTE's Synaptogenesis and Neurite Maturation Assay in rat cortical cells for Neurite Spot Count per Neuron Count, Mundy Lab (AID 2284215)
Description: as §1, with “plate.CCTE_Mundy_HCI_Cortical_Synap_Neur_Matur_NeuriteSpotCountPerNeuron” for “plate.CCTE_Mundy_HCI_Cortical_Synap_Neur_Matur_NeuriteSpotCountPerNeuriteLength”, “neuron” for “unit length of neurite”
as §2

[7] = TAMU_PeakParms_SingleDonor1434_Chronotropy: Texas A&M University (TAMU) 1.5-hr Human Induced Pluripotent Stem Cell (iPSC)-derived Cardiomyocytes Calcium (Ca+2) Flux Assay for Cardiotoxicity: Chronotropy (changes in peak frequency) (AID 2284217); conditions: actives raise or lower the signal
Outline: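 Beat frequency of single-donor iPSC cardiomyocytes was recorded through a calcium-sensitive dye 1.5 hours after exposure to four concentrations up to 100 uM. An EC05 point of departure was derived.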

[8] = IUF_NPC1b_proliferation_BrdU_72hr: Leibniz Research Institute for Environmental Medicine (IUF) 72-hour Neural Progenitor Cell Bromodeoxyuridine (BrdU) Proliferation Assay (NPC1b) (AID 2284207)
Description: IUF_NPC1 is a cell-based, multiplexed assay that uses hNPC, a human primary neural progenitor cells, with measurements taken at 72 hours after chemical dosing in a 96-well plate. Human neural progenitor cells (hNPC) are generated from human fetal brain cortex at gestational week (GW) 16-19. Grown in suspension culture and under proliferative conditions (proliferation media and growth factors), these cells represent neural progenitor cell proliferation. In the NPC1 assay, hNPC's are exposed to the test compound for 72h. Cell proliferation is assessed as an increase in sphere area using automated phase contrast imaging and as incorporation of Bromodeoxyuridine (BrdU) during DNA synthesis using a luminescence-based cell proliferation ELISA. In parallel, the cell viability is assessed using an alamar blue viability assay and the cytotoxicity using a lactate dehydrogenase dependent membrane integrity assay.IUF_NPC1b_proliferation_BrdU_72hr is one of 4 assay components measured from the IUF_NPC1 assay. It is designed to measure cell proliferation as assessed by the incorporation of Bromodeoxyuridine (BrdU) in the last 16 h of a 72 h compound exposure using a luminescence-based cell proliferation ELISA.Data from the IUF_NPC1b_proliferation_BrdU component was analyzed at the endpoint IUF_NPC1b_proliferation_BrdU in the positive analysis fitting direction relative to DMSO as the negative control and baseline of activity. Using a type of growth reporter, gain or loss-of-signal activity can be used to understand cell proliferation effects.
After the cell expansion period, the cells are cultured for up to four weeks in which they are passaged every week. Between one to three days after passaging, depending on the size chosen for passaging, spheres at a size of 0.3 mm are used in the assay. For the assessment of neural progenitor cell proliferation, the spheres are plated in poly-Hema coated 96-well U-bottom plates filled with proliferation medium containing growth factors (EGF and FGF). One 0.25 - 0.35 mm big sphere is plated in the middle of each well. Within 3 days NPCs proliferate and grow in size. Cultivation during the test method is performed at 37C and 5% CO2 at a pH of 7.2-7.6. As a positive control, spheres are cultivated in the absence of growth factors (EGF and FGF), which dramatically reduces proliferation. Exposure starts on the plating day (day 0) and is continued over three days, without chemical renewal, until the experiment is terminated. The assay is terminated by the assessment of cell viability, cytotoxicity, and proliferation by BrdU. All endpoints are generated from the same experimental run and from each well/sphere in the 96-well plate.

[9] = IUF_NPC1a_proliferation_area_72hr: Leibniz Research Institute for Environmental Medicine (IUF) 72-hour Neural Progenitor Cell Proliferation Area Assay (NPC1a) (AID 2284208)
Outline: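 Proliferation is scored as sphere area gain in primary human fetal neural progenitors treated for 72 h in EGF/FGF-containing medium. Viability, LDH and BrdU readouts come from the same wells.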

[10] = IUF_NPC1_viability_72hr: Viability Assessment at 72 hours in the Leibniz Research Institute for Environmental Medicine (IUF) Neural Progenitor Cell Proliferation Assay (NPC1) (AID 2284209)
Outline: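 hNPC spheres, 1/well, EGF+FGF medium, 37C/5% CO2; dosed day 0, 72 h, no re-dosing. Resazurin reduction (alamar blue) fluorescence; DMSO = negative control/baseline; growth-factor-free wells as positive control.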

Measured: AC50

CCC1(c2ccccc2)C(=O)N=C(O)NC1=O (stereo not given)
active: [7] 29.7 µM
not listed: [8] | [9] | [10]
inactive: all other assays above

CCCCOCCOP(=O)(OCCOCCCC)OCCOCCCC
inactive: [8] | [9] | [10]

O=P(Oc1ccccc1)(Oc1ccccc1)Oc1ccccc1
inactive: [8] | [9] | [10] | [7]

O=P1(N(CCCl)CCCl)NCCCO1 (stereo not given)
inactive: [1] | [2] | [3] | [4] | [5] | [6]

CO/N=C(/C(=O)OC)c1ccccc1COc1ccccc1C
active: [8] 23.8 µM | [9] 31.6 µM | [1] 3.36 µM | [2] 5.13 µM | [3] 19.1 µM | [4] 14.5 µM | [5] 6.23 µM | [6] 3.31 µM
inactive: [10]

CCCCC(CC)COP(=O)(Oc1ccccc1)Oc1ccccc1 (stereo not given)
active: [8] 0.542 µM
inactive: all other assays above

c1cc2c3c(cccc3c1)CC2
active: [7] 32.2 µM

CCOc1ccc(C(C)(C)COCc2cccc(Oc3ccccc3)c2)cc1
active: [8] 1.92 µM | [1] 23.7 µM | [2] 26.8 µM | [3] 21.9 µM | [5] 3.81 µM | [6] 11.9 µM
inactive: [9] | [10] | [4]

CCOP(=S)(OCC)SCSCC
active: [8] 0.761 µM | [1] 50 µM and 67.2 µM | [2] 80.7 µM and 50 µM | [5] 78.1 µM and 70.2 µM | [6] 50 µM
inactive: [9] | [10] | [3] | [4]

CC(C)(C)c1ccccc1OP(=O)(Oc1ccccc1)Oc1ccccc1
inactive: [8] | [9] | [10] | [1]
active: [2] 2.98 µM | [3] 19 µM | [4] 21.6 µM | [5] 1.6 µM | [6] 2.07 µM | [7] 32 µM

O=S1(=O)OCC2C(CO1)C1(Cl)C(Cl)=C(Cl)C2(Cl)C1(Cl)Cl (stereo not given)
inactive: [8] | [9] | [10]

O=C(O)C(F)(OC(F)(F)C(F)(F)C(F)(F)F)C(F)(F)F (stereo not given)
not listed: [7]
inactive: all other assays above
